{
  "source": "PubChem BioAssay (Tox21)",
  "note": "Values joined by “and” are separate entries in the source; they are usually repeats but may differ in a detail not shown here. Equal entries are not always repeated. Inconclusive results are not listed. Where a structure was tested more than once in an assay, its records may differ in their call. Active and inactive are the calls of the source. Calls follow the shape of the dose curve; as a rule, active = well fitted activation curve with a large enough effect in the repeat runs; inconclusive = weak or mixed curves; inactive = no such curve, though single readings can be large or run the other way. % is scaled to controls: 0 for no effect and ±100 for the full control effect; potency is read from the fitted curve at half-maximal effect.",
  "data": [
    {"biological_target": "Nuclear receptor subfamily 1 group I member 2 (Homo sapiens) (UniProt O75469)", "sequence (O75469 whole entry, looked up)": "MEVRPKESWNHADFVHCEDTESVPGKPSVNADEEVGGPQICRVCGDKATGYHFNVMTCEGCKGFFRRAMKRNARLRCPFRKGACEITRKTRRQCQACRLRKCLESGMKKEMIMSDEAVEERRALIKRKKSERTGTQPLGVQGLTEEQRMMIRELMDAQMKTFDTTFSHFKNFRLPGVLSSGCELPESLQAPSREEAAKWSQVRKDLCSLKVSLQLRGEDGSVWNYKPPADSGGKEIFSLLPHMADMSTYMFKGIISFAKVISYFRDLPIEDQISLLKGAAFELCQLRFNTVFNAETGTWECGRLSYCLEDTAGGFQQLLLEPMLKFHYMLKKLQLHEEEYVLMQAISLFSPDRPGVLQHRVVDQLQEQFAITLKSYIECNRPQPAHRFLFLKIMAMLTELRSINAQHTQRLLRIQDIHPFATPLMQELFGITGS", "assay": "Human pregnane X receptor (PXR) small molecule agonists, qHTS assay (AID 1346982); also: nearly all actives have a fitted effect of over 35% in size", "details": "PXR-Luc HepG2, CYP3A4 luciferase reporter, 24 h; series mostly up to 92.4 µM; activation: at the top concentration", "excerpt": "National Center for Advancing Translational Sciences [NCATS]\nNIH Chemical Genomics Center [NCGC]\nU.S. Environmental Protection Agency [EPA]\nNational Institutes of Environmental Health Sciences [NIEHS]\nNational Toxicology Program [NTP]\nThe human pregnane X receptor (hPXR) regulates the expression of several drug metabolizing enzymes and induction of these proteins is a major mechanism for developing drug resistance in cancer. One such key enzyme catalyzing the drug metabolism is cytochrome P450 3A4 (CYP3A4). Changes in CYP3A4 expression affect drug metabolism, thereby reducing the therapeutic efficacy and altering toxicological response to a drug and which finally causes adverse drug interaction. To screen Tox21 libraries for compounds that activate hPXR-mediated CYP3A4 gene expression, PXR-Luc HepG2 cells were used.\nPXR-Luc HepG2 cells were dispensed at 2,000 per well in 5uL of assay medium containing 5% charcoal-stripped FBS into white solid bottom 1536-well plates (Corning Life Sciences, Corning, NY) using a Multidrop Combi (Thermo Scientific, Waltham, MA) dispenser. The assay plates were incubated at 37 C and 5% CO2 for 5hr, and then 23nL of compounds dissolved in DMSO and positive control were transferred using a Pintool station (Wako, San Diego, CA). The assay plates were incubated at 37C and 5% CO2 for 24hr. For luciferase read, 4uL of ONE-Glo reagent (Promega Corporation, Madison, WI) was added to each well of the assay plates using Flying Reagent Dispenser (FRD, Aurora Discovery, San Diego, CA) and incubated the assay plates at room temperature for 30min. The luminescence signal was quantified using a ViewLux plate reader (Perkin Elmer, Shelton, CT).", "values": [
      {"smiles": "C=CCc1ccc2c(c1)OCO2", "Potency": "61.4 µM (active) and inactive"},
      {"smiles": "C1=Cc2cccc3cccc1c23", "activation": "-9.22% (inactive)"},
      {"smiles": "Nc1cccnc1", "Potency": "inactive"},
      {"smiles": "CN(C)C(=O)Nc1ccc(Cl)cc1", "Potency": "inactive"},
      {"smiles": "COP(=S)(OC)Oc1cc(Cl)c(Cl)cc1Cl", "Potency": "30.4 µM (active) and inactive"},
      {"smiles": "Cc1ccccc1[N+](=O)[O-]", "Potency": "inactive"},
      {"smiles": "Nc1ccc(-c2ccc(N)c(N)c2)cc1N", "Potency": "24.3 µM (active)"},
      {"smiles": "Oc1cc(Cl)c(Cl)cc1Cl", "Potency": "60.6 µM (active)"},
      {"smiles": "Cc1cccc(N)c1N", "Potency": "26.4 µM (active) and 54.5 µM (active)"},
      {"smiles": "O=C(O)C(F)(F)C(F)(F)C(F)(F)C(F)(F)C(F)(F)C(F)(F)C(F)(F)F", "Potency": "inactive"},
      {"smiles": "c1cc(OCC2CO2)ccc1Cc1ccc(OCC2CO2)cc1", "note": "(stereo not given)", "Potency": "68.9 µM (active) and 61.1 µM (active)"},
      {"smiles": "C[C@]12CCC(=O)C(O)=C1CC[C@@H]1[C@@H]2CC[C@]2(C)C(=O)CC[C@@H]12", "Potency": "54.5 µM (active) and inactive"},
      {"smiles": "Nn1cnnc1", "Potency": "inactive"},
      {"smiles": "Nc1ccc(Cl)c(Cl)c1", "Potency": "inactive"},
      {"smiles": "C=CCN(CC=C)C(=O)C(Cl)Cl", "activation": "7.3% (inactive)"},
      {"smiles": "CCC(C)c1cc([N+](=O)[O-])cc([N+](=O)[O-])c1O", "note": "(stereo not given)", "Potency": "inactive and 27.3 µM (active)"},
      {"smiles": "CCCCCCCCCCCOC(=O)c1ccccc1C(=O)OCCCCCCCCCCC", "Potency": "inactive"},
      {"smiles": "CCCCNC(=O)n1c(NC(=O)OC)nc2ccccc21", "Potency": "60.8 µM (active)"},
      {"smiles": "N#CCCCl", "Potency": "inactive"},
      {"smiles": "CCCCC(CC)COC(=O)Cl", "note": "(stereo not given)", "Potency": "inactive"},
      {"smiles": "CC(C)c1ccc(CO)cc1", "Potency": "inactive"},
      {"smiles": "Oc1c(Cl)c(Cl)c(Cl)c(Cl)c1Cl", "Potency": "59.9 µM (active) and 54.5 µM (active)"},
      {"smiles": "NCc1cccnc1", "Potency": "inactive"},
      {"smiles": "CCOc1cc(C=O)ccc1O", "Potency": "inactive"},
      {"smiles": "CCN(CC)C(=O)/C(Cl)=C(\\C)OP(=O)(OC)OC", "Potency": "inactive and 54.5 µM (active)"},
      {"smiles": "CCC(C)(c1ccc(O)cc1)c1ccc(O)cc1", "Potency": "12.2 µM (active) and 5.45 µM (active)"},
      {"smiles": "CCCCN(CC)c1c([N+](=O)[O-])cc(C(F)(F)F)cc1[N+](=O)[O-]", "Potency": "27.7 µM (active) and 7.7 µM (active)"},
      {"smiles": "O=S(=O)(Oc1ccc(Cl)cc1)c1ccc(Cl)cc1", "Potency": "55.2 µM (active) and 30.6 µM (active)"},
      {"smiles": "N#CC(Br)Br", "Potency": "inactive"},
      {"smiles": "Cc1ccc2c(c1N)C(=O)c1ccccc1C2=O", "Potency": "4.28 µM (active) and 1.93 µM (active)"},
      {"smiles": "Cc1ccc(OP(=O)(Oc2ccc(C)cc2)Oc2ccc(C)cc2)cc1", "Potency": "5.44 µM (active) and 13.7 µM (active)"},
      {"smiles": "CC(O)CCO", "note": "(stereo not given)", "Potency": "inactive"},
      {"smiles": "O=[N+]([O-])c1c(Cl)c(Cl)c(Cl)c(Cl)c1Cl", "activation": "21.3% (inactive)"},
      {"smiles": "CCOCN(C(=O)CCl)c1c(C)cccc1CC", "Potency": "2.58 µM (active)"},
      {"smiles": "c1nc[nH]n1", "Potency": "inactive"},
      {"smiles": "C=C(C)[C@H]1Cc2c(ccc3c2O[C@@H]2COc4cc(OC)c(OC)cc4[C@@H]2C3=O)O1", "Potency": "inactive"},
      {"smiles": "Cc1cc(Cl)ccc1OCCCC(=O)O", "activation": "13.7% (inactive)"},
      {"smiles": "C=CCc1ccc(OC)cc1", "Potency": "inactive"},
      {"smiles": "C=C(C)C(=O)OCC1CO1", "note": "(stereo not given)", "Potency": "inactive"},
      {"smiles": "CCCCCCCCC(=O)NCc1ccc(O)c(OC)c1", "Potency": "27.3 µM (active) and inactive"}
    ]}
  ]
}
